Screens from PubChem.
PKM2 activator: qHTS Assay for Activators of Human Muscle isoform 2 Pyruvate Kinase; Pyruvate kinase PKM (Homo sapiens), P14618; purified PKM2, Kinase-Glo ATP luminescence, activation; response scale: 0% is enzyme alone, no compound; Potency, µM (highest dose often 57.5 µM), for the others: at the highest dose activation, most hits filed as activators; 0.34% of 260,000 active; AID 1631, 2009; note: potency is the fitted concentration of half-maximal effect; % is set by controls: 0 for no effect and ±100 for the full control effect; nearly all actives have a fitted effect of over 55% in size
Target sequence (P14618 whole entry, looked up, canonical isoform): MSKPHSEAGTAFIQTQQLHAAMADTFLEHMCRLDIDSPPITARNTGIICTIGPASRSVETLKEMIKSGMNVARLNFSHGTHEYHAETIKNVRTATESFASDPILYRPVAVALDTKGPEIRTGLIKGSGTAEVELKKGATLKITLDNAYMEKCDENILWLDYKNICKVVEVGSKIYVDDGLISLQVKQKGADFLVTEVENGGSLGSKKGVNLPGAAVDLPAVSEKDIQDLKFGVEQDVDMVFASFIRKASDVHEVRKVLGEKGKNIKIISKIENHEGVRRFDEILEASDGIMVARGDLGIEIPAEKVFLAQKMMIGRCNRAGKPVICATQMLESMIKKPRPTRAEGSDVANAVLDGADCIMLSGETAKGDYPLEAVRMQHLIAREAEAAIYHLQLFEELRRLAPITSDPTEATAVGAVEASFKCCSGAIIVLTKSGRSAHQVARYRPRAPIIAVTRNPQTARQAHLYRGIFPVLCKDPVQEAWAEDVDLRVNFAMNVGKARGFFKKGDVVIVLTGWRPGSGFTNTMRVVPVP
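ATP formation by purified human PK-M2, quantified via coupled luciferase luminescence after 1 h at room temperature with 0.1 mM ADP and 0.5 mM PEP final.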
IL-2 act: qHTS of IL-2 Activators; IL-2 activation reporter assay, cell-based qHTS; stimulated with anti-CD3/CD4/CD28 beads; in transgenic mouse T cells; activation, % (series mostly up to about 46 µM); 0.065% of 360,000 active; AID 652025, 2013; in the data active = activation above about 50%; inconclusive = mostly about 30% to 49%; note: 0% is about no effect
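Screening format: compound pinned onto unstimulated transgenic mouse T cells, 60 min incubation, then anti-CD3/anti-CD4/anti-CD28 bead stimulation for 18 hours at 37 degrees C, followed by EGFP and DsRed detection.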
ClpP mod: qHTS Assay for Activators of ClpP | Potency, µM (doses to about 57.5 µM), without a hit: top-dose activity change, negative = active | purified B. subtilis ClpP, FRET peptide cleavage, 20 min | 1.9% of 340,000 active | AID 651965, 2013; active = well fitted falling curve with a large enough effect; inconclusive = small, poorly fitted or top-dose-only effect; inactive = no such curve, though single readings can be large or run the other way; note: potency is the fitted concentration of half-maximal effect; the source files actives as falling curves though it sought activators and does not explain the sign; nearly all actives have a fitted effect of over 65% in size
Target sequence (P80244 whole entry, looked up): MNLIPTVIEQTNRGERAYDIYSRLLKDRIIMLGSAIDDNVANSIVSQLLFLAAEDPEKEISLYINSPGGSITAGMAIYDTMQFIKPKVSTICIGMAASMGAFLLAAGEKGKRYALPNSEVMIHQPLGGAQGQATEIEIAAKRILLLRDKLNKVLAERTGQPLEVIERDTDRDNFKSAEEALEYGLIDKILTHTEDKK
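FRET quenching reversal measured ClpP activation: 10 microg/mL B. subtilis ClpP at pH 8 with the FRET-FV decapeptide, read at 430 nm after 320 nm excitation. The 20-min minus 0-min signal was scaled between DMSO/no-enzyme wells and ADEP (5.8 microM final).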
USP2a block: qHTS Assay for Inhibitors of Ubiquitin-specific Protease USP2a Using CHOP2 as the Reporter; Ubiquitin carboxyl-terminal hydrolase 2 (Homo sapiens), O75604; USP2 core, Ub-CHOP2 coupled fluorogenic reporter, 485/531; 0.01% of 330,000 active; AID 463254, 2010; Potency, µM (titrated, usually from 38.3 µM), for the others: at the highest dose activity change, negative = inhibition, hits mostly inhibitors;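 note: potency is the fitted concentration of half-maximal effect; plate controls were DMSO wells for no effect and full inhibition by NEM control for full effect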
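Cell-free coupled assay: 10nM USP2 core preincubated 30min RT with compound in Tris-HCl pH 8.0/CaCl2/CHAPS buffer, then 25nM Ub-CHOP2 and 25nM reporter substrate; fluorescence (Ex 485/Em 531) read after 60min RT, normalized to NEM inhibition, concentration-response curves fitted.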
Pin1 inh: qHTS Assay to Find Inhibitors of Pin1 | Peptidyl-prolyl cis-trans isomerase NIMA-interacting 1 (Homo sapiens), Q13526 | Pin1 FP peptide displacement, HiFluor488, 10 min | Potency, µM (series often up to 115 µM), without a hit: at the highest dose activity, negative = inhibition, hits mostly inhibitors | 0.009% of 390,000 active | AID 504891, 2011; active = well fitted inhibition curve with a large enough effect in the polarisation, with a control signal flat, not every such curve was filed as active; inconclusive = small, poorly fitted or top-dose-only effect, or effect the other way, or a change in a side signal; inactive = no such curve, though single readings can be large or run the other way; the % refers to the polarisation; note: potency is the fitted concentration of half-maximal effect; % is set by controls: 0 for no effect and ±100 for the full control effect
a7 integrin act: qHTS for Activators of Integrin-Mediated Alleviation for Muscular Dystrophy; alpha7betagal myoblasts, beta-gal FDG fluorescence, 48 h; Potency, µM (titrated, usually from 38.3 µM), without a hit: at the top dose activation, usual class: activators; 0.064% of 350,000 active;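 note: potency is the fitted concentration of half-maximal effect; 100% = response of the positive control SU9516; nearly all actives have a fitted effect of over 60% in size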
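Alpha7betagal+/- myoblasts (passage 13) were plated 16-24 hr, then exposed to compounds (1:260 dilution of DMSO stock) for 48 hours at 37C. After MPER lysis, β-galactosidase reporter activity was read as FDG fluorescence (ex 480/em 540) after 30 minutes.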
* hit, by the source's call; ? = inconclusive; . = not tested or not shown; [ ] = another dose, or the depositor's remark. Most compounds without a hit are left out; they make up all but 1.9% or so of the library. Unless noted, calls come from the whole dose curve; as a rule, active = well fitted curve in the direction sought with a large enough effect; inconclusive = small, poorly fitted or top-dose-only effect, or another doubt; inactive = no such curve, though single readings can be large; an effect the other way counts as inactive or inconclusive.

SMILES	PKM2 activator	IL-2 act	ClpP mod	USP2a block	Pin1 inh	a7 integrin act
Fc1ccc(Sc2cc(Cl)c(-c3ccccc3)nn2)cc1	3%	0	28µM*	0%	1%	-10%
Cc1cccc(NC(=O)CS(=O)(=O)c2c[nH]c3ccccc23)c1C	25µM*	3	-2%	-1%	10%	-7%
Cc1cccc(C)c1NC(=S)NCCc1ccc(O)c(O)c1	28µM*	-1	-25%	-8%	-2%	-20%
CCOC(=O)C1(Cc2cccc(Cl)c2)CCCN(C(=O)c2cc(C)on2)C1 (stereo not given)	1%	-3	-3%	-4%	7%	10%
CCCn1c(CCC(=O)O)ccc1-c1ccc(OC)cc1	3%	3	28µM*	.	?	-39%
C=CCn1c(=N)n(CC(=O)OCC)c2ccccc21	-5%	-2	25µM*	2%	-1%	12%
COc1ccccc1/C=c1/[nH]c(=O)/c(=C\c2ccccc2OC)[nH]c1=O	.	.	-1%	.	.	.
Cc1nn(Cc2ccccc2)c(C)c1CNC(=O)CN=C1NS(=O)(=O)c2ccccc21	.	0	22µM*	-1%	3%	18%
COc1ccc(-c2sc3ccc(OC)cc3c2-c2ccc(O)cc2)cc1	.	-1	28µM*	-23%	?	-41%
O=C1[C@H](Cc2ccccc2)NC/C=C\C[C@H](c2ccco2)N1Cc1ccccc1	.	.	-3%	.	.	.
COc1cc(OC)cc(-c2nnc3n2N=C(c2ccc(OC)c(OC)c2)CS3)c1	.	.	.	.	8%	.
Nc1c(S(=O)(=O)c2ccccc2)c2nc3ccccc3nc2n1/N=C/c1ccco1	9%	5	11µM*	0%	27%	-7%
COC(=O)C(C(=O)OC)[C@@H]1c2ccccc2[C@H]2C(=C[C@@H](C)[C@H]3C(=O)N(c4ccccc4)C(=O)[C@H]32)N1C(=O)OC	-6%[11.5 µM]	.	.	.	.	.
Cc1ccc(CNc2nc3cc(-c4ccccc4)sc3c(=O)n2C)c(C)c1	.	-1	28µM*	.	.	.
COc1cc(OC)c(-c2nnc(-c3ccc(OC)c(OC)c3OC)o2)cc1OC	-8%	-4	28µM*	-1%	-1%	-15%
COc1ccccc1N1C(=O)c2ccccc2NC1C(OC)OC (stereo not given)	-13%	-3	22µM*	-2%	-6%	0%
COc1cc(/C=c2\[nH]c(=O)/c(=C/c3cc(OC)c(OC)c(OC)c3)[nH]c2=O)cc(OC)c1OC	.	.	2%	.	.	.
COc1ccc2[nH]c(=O)c(CN(C)C(=O)COc3ccccc3)cc2c1	-1%	1	32µM*	-2%	-6%	-2%
Fc1cccc2sc(Nc3nc4cc5c(cc4s3)OCO5)nc12	-6%	-2	14µM*	-2%	-8%	-20%
CCOC(=O)c1c(-c2cccc([N+](=O)[O-])c2)cn2ccccc12	1%	-1	.	2%	-5%	-37%
CCCn1c(-c2cc(OC)c(OC)c(OC)c2)nc2c1c(=O)[nH]c(=O)n2Cc1ccccc1	.	-1	.	4%	-4%	13µM*
Cc1ccc(Nc2nc(-c3ccc(S(=O)(=O)N4CCOCC4)cc3)cs2)cc1Cl	0%	-1	16µM*	2%	0%	-21%
NC(=O)C1CCN(c2nc(-c3ccc4c(c3)CCO4)cs2)CC1	.	.	.	.	21%	.
CC1CC=CC2C1C(=O)N(Cc1ccccc1)C2c1ccoc1 (stereo not given)	.	.	.	.	42%	.
CC1c2cccn2CCN1S(=O)(=O)c1ccccc1 (stereo not given)	.	0	-2%	0%	0%	-10%
SMILES	PKM2 activator	IL-2 act	ClpP mod	USP2a block	Pin1 inh	a7 integrin act
CCc1nn2c(=O)cc(COC(=O)c3ccc(NC(=O)CCc4ccccc4)cc3)nc2s1	.	.	?	.	4%	.
Cc1cc(-c2ccccc2)c2c3c(c(-c4ccccc4)n2n1)c(=O)n(C)c(=O)n3C	9%	70*	0%	0%	?	11%
CCc1nn2c(=O)cc(COC(=O)c3cccc(NC(=O)CCc4ccccc4)c3)nc2s1	.	.	32µM*	.	4%	.
CS(=O)(=O)N1CCCC(C(=O)c2cccc(Cl)c2)C1 (stereo not given)	-7%	-4	1%	0%	-2%	0%
CC(C)Cc1nc2oc3c(NCC4CCCO4)ncnc3c2c2c1CCC2 (stereo not given)	2%	-5	?	-2%	-2%	-6%
O=C1CCCc2c1cc(C(=O)NC1CCSC1=O)c(=O)n2-c1ccccc1 (stereo not given)	-20%	1	25µM*	-6%	-2%	-13%
O=S(=O)(c1ccc(F)c(F)c1)N1CCN(Cc2ccc3c(c2)OCO3)CC1	0%	1	-2%	-2%	1%	-3%
Cc1cc(=O)oc2cc(OCC(=O)NCc3ccco3)ccc12	-1%	2	28µM*	0%	-1%	20%
COc1ccc(CNC(=O)CSc2nc(-c3ccc(OC)cc3)cc(C(F)(F)F)n2)cc1	.	.	-15%	.	-12%	.
CCn1c(=O)n(CC)c2cc(N3CCCCC3)c(NC(=O)Nc3cc(Cl)ccc3OC)cc21	.	.	28µM*	.	4%	.
O=C(Nc1cccc2ccccc12)N1CC=CCC1	4%	2	28µM*	2%	5%	-6%
CCC(C)NC(=O)CSC1=Nc2ccccc2C2=NC(CC(=O)NCc3ccccc3)C(=O)N12 (stereo not given)	-1%	1	28µM*	0%	6%	12%
Cc1cc(C)c2cc(CN(CCO)C(c3nnnn3Cc3ccc(F)cc3)C(C)C)c(=O)[nH]c2c1 (stereo not given)	1%	.	.	-1%	.	.
O=c1[nH]c2ccccc2c(=O)n1Cc1ccccc1	0%	3	35µM*	3%	2%	-24%
O=S(=O)(c1ccc(F)cc1F)N1CCN(c2nc(-c3cccs3)nc3ccccc23)CC1	.	.	4%	.	-3%	.
CC(=O)NC(Cc1ccc(I)cc1)C(=O)NCC(N)C(=O)c1ccccc1 (stereo not given)	.	.	-1%	.	.	.
N#Cc1nc(NCCCCO)nc(Nc2ccccc2)n1	.	.	.	.	-1%	.
COc1ccccc1CCNc1ncnc2nc[nH]c12	.	.	-1%	.	-8%	.
O=S(=O)(Nc1ccc2c(c1)oc1ccccc12)N1CCCC1	0%	-3	?	-8%	?	-7%
